Assay results from PubChem BioAssay AID1159580 (chemical genetic matrix, 2015).
Among all 5,500 compounds or so, about 2,000 (36%) were called active. Roughly 18% stayed inconclusive and do not appear here. Cut-off read from the data, not from the text of the source: active = normalized growth mostly below about 0.91 (no sharp cut-off); inconclusive = no clear call, values can overlap the other calls; inactive = mostly above about 0.92. The list shows a part of the results.

Experiment: chemical genetic growth profiling, strain panel (AID 1159580);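 note: tested at 20 µM; growth read once vehicle control cultures reached saturation at 30 °C; 1 = growth at the plate median or of vehicle wells; lower values mean less growth of the strain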
Details: growth OD
[1] = S. cerevisiae deletion strains, locus YDL101C, strain DUN1, stronger effect = lower value
[2] = S. cerevisiae deletion strains, locus YHR030C, strain SLT2, stronger effect = lower value
[3] = S. cerevisiae deletion strains, locus YAL013W, strain DEP1, stronger effect = lower value
[4] = S. cerevisiae deletion strains, locus YBR229C, strain ROT2, stronger effect = lower value
[5] = S. cerevisiae deletion strains, locus YCL061C, strain MRC1, stronger effect = lower value
[6] = S. cerevisiae deletion strains, locus YDR150W, strain NUM1, stronger effect = lower value
[7] = S. cerevisiae deletion strains, locus YEL061C, strain CIN8, stronger effect = lower value
[8] = S. cerevisiae deletion strains, locus YGR078C, strain PAC10, stronger effect = lower value
[9] = S. cerevisiae deletion strains, locus YHR087W, strain rtc3, stronger effect = lower value
[10] = S. cerevisiae deletion strains, locus YJR043C, strain POL32, stronger effect = lower value
[11] = S. cerevisiae deletion strains, locus YJR075W, strain HOC1, stronger effect = lower value
[12] = S. cerevisiae deletion strains, locus YLR039C, strain RIC1, stronger effect = lower value
[13] = S. cerevisiae deletion strains, locus YLR058C, strain SHM2 (second series), stronger effect = lower value
[14] = S. cerevisiae deletion strains, locus YLR085C, strain ARP6, stronger effect = lower value
[15] = S. cerevisiae deletion strains, locus YLR262C, strain YPT6, stronger effect = lower value
[16] = S. cerevisiae deletion strains, locus YML094W, strain GIM5, stronger effect = lower value
[17] = S. cerevisiae deletion strains, locus YMR219W, strain ESC1, stronger effect = lower value
[18] = S. cerevisiae deletion strains, locus YMR263W, strain SAP30, stronger effect = lower value
[19] = S. cerevisiae deletion strains, locus YNL128W, strain TEP1, stronger effect = lower value
[20] = S. cerevisiae deletion strains, locus YNL153C, strain GIM3, stronger effect = lower value
[21] = S. cerevisiae deletion strains, locus YNL298W, strain CLA4 (second series), stronger effect = lower value
[22] = S. cerevisiae deletion strains, locus YNL322C, strain KRE1, stronger effect = lower value
[23] = S. cerevisiae deletion strains, locus YNR030W, strain Alg12, stronger effect = lower value
[24] = S. cerevisiae deletion strains, locus YOL006C, strain TOP1, stronger effect = lower value
[25] = S. cerevisiae deletion strains, locus YPL055C, strain LGE1, stronger effect = lower value
[26] = S. cerevisiae deletion strains, locus YPL241C, strain CIN2, stronger effect = lower value
[27] = S. cerevisiae deletion strains, locus YPR135W, strain CTF4, stronger effect = lower value
[28] = S. cerevisiae strains, strain wild type, stronger effect = lower value
[29] = S. cerevisiae deletion strains, locus YGR229C, strain SMI1, stronger effect = lower value

Measured: normalized growth

O=C(N/C=C/c1ccsc1)Nc1cc(C(F)(F)F)cc(C(F)(F)F)c1
inactive: S. cerevisiae deletion strains, locus YAR019C, strain CDC15, stronger effect = lower value 0.968 | S. cerevisiae deletion strains, locus YBL105C, strain PKC1, stronger effect = lower value 0.967 | S. cerevisiae deletion strains, locus YBR135W, strain CKS1, stronger effect = lower value 0.974 | S. cerevisiae deletion strains, locus YBR136W, strain MEC1, stronger effect = lower value 0.989 | S. cerevisiae deletion strains, locus YBR160W, strain CDC28, stronger effect = lower value 0.976 | S. cerevisiae deletion strains, locus YDL017W, strain CDC7, stronger effect = lower value 0.98 | S. cerevisiae deletion strains, locus YDL028C, strain MPS1, stronger effect = lower value 0.979 | [1] 0.995 | S. cerevisiae deletion strains, locus YDL108W, strain KIN28, stronger effect = lower value 0.987 | S. cerevisiae deletion strains, locus YDL132W, strain cdc53, stronger effect = lower value 0.983 | S. cerevisiae deletion strains, locus YDR052C, strain DBF4, stronger effect = lower value 0.98 | S. cerevisiae deletion strains, locus YDR054C, strain cdc34, stronger effect = lower value 0.958 | S. cerevisiae deletion strains, locus YDR226W, strain ADK1, stronger effect = lower value 0.98 | S. cerevisiae deletion strains, locus YFL009W, strain cdc4, stronger effect = lower value 0.977 | S. cerevisiae deletion strains, locus YFL029C, strain CAK1, stronger effect = lower value 0.98 | S. cerevisiae deletion strains, locus YFR003C, strain YPI1, stronger effect = lower value 0.979 | S. cerevisiae deletion strains, locus YFR028C, strain CDC14, stronger effect = lower value 0.97 | S. cerevisiae deletion strains, locus YIL147C, strain SLN1, stronger effect = lower value 0.981 | S. cerevisiae deletion strains, locus YJL128C, strain PBS2, stronger effect = lower value 0.873 | S. cerevisiae deletion strains, locus YJR016C, strain ILV3, stronger effect = lower value 0.977 | S. cerevisiae deletion strains, locus YJR066W, strain TOR1, stronger effect = lower value 0.507 | S. cerevisiae deletion strains, locus YKL193C, strain SDS22, stronger effect = lower value 0.979 | S. cerevisiae deletion strains, locus YMR001C, strain CDC5, stronger effect = lower value 0.976 | S. cerevisiae deletion strains, locus YMR277W, strain FCP1, stronger effect = lower value 0.966 | S. cerevisiae deletion strains, locus YNL006W, strain LST8, stronger effect = lower value 0.979 | S. cerevisiae deletion strains, locus YNL161W, strain CBK1, stronger effect = lower value 0.976 | S. cerevisiae deletion strains, locus YNL207W, strain RIO2, stronger effect = lower value 0.976 | S. cerevisiae deletion strains, locus YNL222W, strain SSU72, stronger effect = lower value 0.974 | S. cerevisiae deletion strains, locus YOL078W, strain AVO1, stronger effect = lower value 0.984 | S. cerevisiae deletion strains, locus YOR061W, strain CKA2, stronger effect = lower value 0.726 | S. cerevisiae deletion strains, locus YOR119C, strain RIO1, stronger effect = lower value 0.719 | S. cerevisiae deletion strains, locus YOR329C, strain SCD5, stronger effect = lower value 0.981 | S. cerevisiae deletion strains, locus YPL209C, strain IPL1, stronger effect = lower value 0.968 | S. cerevisiae deletion strains, locus YPR025C, strain CCL1, stronger effect = lower value 0.98 | S. cerevisiae deletion strains, locus YPR106W, strain ISR1, stronger effect = lower value 0.971 | S. cerevisiae deletion strains, locus YPR111W, strain DBF20, stronger effect = lower value 0.958 | S. cerevisiae deletion strains, strain NNK1, stronger effect = lower value 0.969 | S. cerevisiae deletion strains, strain TSCII, stronger effect = lower value 0.973
active: S. cerevisiae deletion strains, locus YDL214C, strain PRR2, stronger effect = lower value 0.643 | S. cerevisiae deletion strains, locus YDR477W, strain SNF1, stronger effect = lower value 0.61 | S. cerevisiae deletion strains, locus YER123W, strain YCK3, stronger effect = lower value 0.44 | S. cerevisiae deletion strains, locus YER133W, strain GLC7, stronger effect = lower value 0.63 | S. cerevisiae deletion strains, locus YFR019W, strain FAB1, stronger effect = lower value 0.639 | S. cerevisiae deletion strains, locus YGR040W, strain KSS1, stronger effect = lower value 0.613 | S. cerevisiae deletion strains, locus YGR052W, strain FMP48, stronger effect = lower value 0.33 | S. cerevisiae deletion strains, locus YGR092W, strain DBF2, stronger effect = lower value 0.254 | [2] 0.426 | S. cerevisiae deletion strains, locus YHR079C, strain IRE1, stronger effect = lower value 0.457 | S. cerevisiae deletion strains, locus YHR082C, strain KSP1, stronger effect = lower value 0.393 | S. cerevisiae deletion strains, locus YHR205W, strain SCH9, stronger effect = lower value 0.516 | S. cerevisiae deletion strains, locus YJL095W, strain BCK1, stronger effect = lower value 0.505 | S. cerevisiae deletion strains, locus YJL157C, strain FAR1, stronger effect = lower value 0.676 | S. cerevisiae deletion strains, locus YJR066W, strain TOR1 (second series), stronger effect = lower value 0.507 | S. cerevisiae deletion strains, locus YKL048C, strain ELM1, stronger effect = lower value 0.726 | S. cerevisiae deletion strains, locus YKL067W, strain YNK1, stronger effect = lower value 0.587 | S. cerevisiae deletion strains, locus YKL101W, strain HSL1, stronger effect = lower value 0.387 | S. cerevisiae deletion strains, locus YKL203C, strain TOR2, stronger effect = lower value 0.58 | S. cerevisiae deletion strains, locus YLR113W, strain HOG1, stronger effect = lower value 0.315 | S. cerevisiae deletion strains, locus YLR133W, strain CKI1, stronger effect = lower value 0.597 | S. cerevisiae deletion strains, locus YLR403W, strain SFP1, stronger effect = lower value 0.444 | S. cerevisiae deletion strains, locus YML070W, strain DAK1, stronger effect = lower value 0.361 | S. cerevisiae deletion strains, locus YMR205C, strain PFK2 (second series), stronger effect = lower value 0.672 | S. cerevisiae deletion strains, locus YNL020C, strain ARK1, stronger effect = lower value 0.541 | S. cerevisiae deletion strains, locus YNL183C, strain NPR1, stronger effect = lower value 0.309 | S. cerevisiae deletion strains, locus YNL307C, strain MCK1 (second series), stronger effect = lower value 0.41 | S. cerevisiae deletion strains, locus YOL136C, strain PFK27, stronger effect = lower value 0.555 | S. cerevisiae deletion strains, locus YOR231W, strain MKK1, stronger effect = lower value 0.507 | S. cerevisiae deletion strains, locus YPL031C, strain PHO85, stronger effect = lower value 0.417 | S. cerevisiae deletion strains, locus YPL153C, strain RAD53, stronger effect = lower value 0.345 | S. cerevisiae deletion strains, locus YPL204W, strain HRR25, stronger effect = lower value 0.434 | S. cerevisiae deletion strains, locus YPL256C, strain CLN2, stronger effect = lower value 0.444

COc1cc(C(F)(F)F)cc(C(F)(F)F)c1C(=O)Nc1cc(C(F)(F)F)cc(C(F)(F)F)c1
inactive: [3] 1.03 | [4] 1.02 | [5] 1.02 | [1] 1.04 | [6] 1 | [7] 1.01 | [8] 1.01 | [2] 1.11 | [9] 1.04 | [10] 1.01 | [11] 1 | [12] 1.03 | [13] 0.998 | [14] 1.03 | [15] 1.01 | [16] 1.08 | [17] 1.01 | [18] 1.01 | S. cerevisiae deletion strains, locus YMR307W, strain GAS1, stronger effect = lower value 1.01 | [19] 1 | [20] 1.01 | [21] 1.03 | [22] 1.01 | [23] 1.03 | [24] 1.09 | [25] 1.07 | [26] 1.06 | [27] 1.1 | [28] 1.01

COc1ccc(NC(=O)c2cc(C(F)(F)F)cc(C(F)(F)F)c2)cn1
inactive: [3] 0.964 | [4] 0.938 | [5] 0.968 | [1] 0.928 | [6] 1.05 | [7] 0.942 | [29] 0.959 | [2] 0.826 | [9] 0.925 | [10] 0.959 | [11] 0.893 | S. cerevisiae deletion strains, locus YKL190W, strain CNB1, stronger effect = lower value 0.947 | [14] 0.781 | [16] 0.927 | [17] 0.949 | [18] 0.98 | [19] 0.953 | [20] 0.983 | [21] 0.895 | [23] 0.9 | [24] 0.867 | [25] 0.963 | [26] 0.908 | [28] 0.931
active: [8] 0.92 | [12] 0.539 | [13] 0.926 | [15] 0.636 | [22] 0.938 | [27] 0.611

CC(=O)OCC1=C(C(=O)O)N2C(=O)C(NC(=O)CSc3ccncc3)C2SC1 (stereo not given)
inactive: S. cerevisiae deletion strains, locus YAL040C, strain CLN3, stronger effect = lower value 0.974 | S. cerevisiae deletion strains, locus YCL061C, strain MRC1 (second series), stronger effect = lower value 0.991 | S. cerevisiae deletion strains, locus YER002W, strain NOP16, stronger effect = lower value 1.02 | [29] 0.99 | [18] 0.974 | S. cerevisiae deletion strains, locus YNL175C, strain NOP13, stronger effect = lower value 1 | S. cerevisiae deletion strains, locus YNL197C, strain WHI3, stronger effect = lower value 1 | S. cerevisiae deletion strains, locus YNL224C, strain SQS1, stronger effect = lower value 1 | S. cerevisiae deletion strains, locus YOR083W, strain WHI5 (second series), stronger effect = lower value 1.02 | [25] 1.01
